Shown are actives, neighbours in structure and some others; about 7.9% of the full set was active somewhere.
Marburg entry inh: inhibitors of Marburg virus binding or cell entry | Marburg virus pseudotyped entry inhibition, cell reporter | Potency, µM (titrated, usually from 37.8 µM), for the others: at the highest dose activity change, negative = inhibition, actives largely listed as inhibitors | 1.8% of 300,000 active; calls by dose curve; tested in HEK293 cells; further: potency means the concentration at half of the fitted maximal effect
FMDV antiviral: foot and mouth disease virus antiviral activity; FMDV antiviral cell-based qHTS; Potency, µM (series often up to 57.9 µM), inactives show top-dose activity change, negative = inhibition, actives largely listed as inhibitors; 1.2% of 410,000 active; calls by dose curve; tested in HEK293T cells; further: read-out not given here; potency means the concentration at half of the fitted maximal effect; nearly all actives have a fitted effect of over 45% in size
HCV inh: inhibitors of hepatitis C virus infection. Huh7.5.1 HCVcc-Cre infection, luciferase reporter, 44 h. Potency, µM (series often up to 41.8 µM), for inactives: at the highest dose activity change, negative = inhibition, most hits filed as inhibitors. 3.4% of 340,000 active; active means well fitted inhibition curve with a large enough effect; inconclusive means small, poorly fitted or top-dose-only effect, or another doubt; inactive means no such curve, though single readings can be large or run the other way; further: potency means the concentration at half of the fitted maximal effect
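Luciferase read-out (15 sec integration) after a 15 min room-temperature substrate step quantifies HCVcc-Cre infection. Cells, 1,000 per well, had compound added 4 h post-plating, then virus at ~0.5 moi, and were cultured 44 h.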
HCMV inh: human cytomegalovirus inhibition | HFF cells, HCMV-luciferase reporter, 72 h; active compounds read low | activity change, negative = inhibition, % at 57.5 µM | 4.5% of 410,000 active | AID 1259415; in the data active means activity change below about -60%; inconclusive means no clear call, values can overlap the other calls; inactive means above about -39%
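Cell-based, HFFs, 1000 cells/well, 16 h 37C; cpds in DMSO + HCMV-luc, MOI 1 PFU/cell; 72 h 37C; OneGlo luminescence after 5 min RT; norm. to buffer vs Salinomycin 10uM.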
Lassa entry inh: Lassa virus entry inhibition; Potency, µM (highest dose often 37.9 µM), inactives show at the top dose activity change, negative = inhibition, most hits filed as inhibitors; 1.2% of 300,000 active; Lassa virus pseudotype entry inhibition, cell reporter; calls by dose curve; tested in HEK293 cells; further: potency means the concentration at half of the fitted maximal effect; nearly all actives have a fitted effect of over 50% in size
Starred values were filed as active, the others as inactive; ? = inconclusive; . = not tested or not shown; + = active, no number; ! = not confirmed by another sample; [ ] = dose if it differs, or a comment. On the % scale 0 is the no-effect control and ±100 the full control effect.

SMILES	Marburg entry inh	FMDV antiviral	HCV inh	HCMV inh	Lassa entry inh
CCN(c1cc(C)cc(C)c1)S(=O)(=O)c1nnc(NC(=O)c2cccs2)s1	.	4%	.	-13	?
O=C(c1ccco1)N1CCN(c2ncnc3c2[nH]c2ccc(Br)cc23)CC1	?	?	11µM*	?	?
Fc1ccc(N2CCN(c3ncnc4c3nc3n4CCCCC3)CC2)cc1	.	25µM*	.	-24	-9%[46.1 µM]
COc1ccc2c(c1)N(C)/C(=C/c1cccc[n+]1C)S2	-2%	?	3.5µM*	-99*	.
CN(C)c1cccc(C(=O)Nc2ccc3nc4n(c(=O)c3c2)CCCCC4)c1	.	0%	?	3	.
Nc1nonc1-c1nc2ccccc2n1Cc1c(Cl)cccc1Cl	.	0%	.	29	0%[46.1 µM]
Nc1c(Cl)cc(-c2csc(N3CCCC3c3nc4cc(Cl)c(N5CCCCC5)cc4n3CCCO)n2)cc1Cl (stereo not given)	.	-9%	-14%[8.37 µM]	27	.
Cc1cc(-c2ccc(C)c(S(=O)(=O)N3CCN(c4cccc(C(F)(F)F)c4)CC3)c2)on1	.	-24%	.	?	-5%[46.1 µM]
O=C1/C(=C\c2cccc([N+](=O)[O-])c2O)SC(=S)N1Cc1ccccc1	.	?	-16%	-64*	.
COc1ccc(Cc2c(-c3ccc(C)cc3)nc3c(C)cc(Br)cn23)c(C)c1	.	-3%	.	36	.
Cc1cccc(C)c1NC(=O)c1nc(SC(C)C)ncc1Cl	?	-26%	.	-13	-3%[46.1 µM]
Cc1ccc(C)c(CN2C(=O)c3ccccc3S(=O)c3ccc(C(=O)N(C)Cc4ccccc4)cc32)c1 (stereo not given)	?	-11%	.	-23	?
CCCc1c(-c2ccc(O)cc2)nn(-c2ccc(O)cc2)c1-c1ccc(O)cc1	?	0%	?	.	0.29µM*
CCOC(=O)C1(CCOc2ccccc2)CCN(Cc2cccn2-c2ncccn2)CC1	8.9µM*	-3%	-27%	64	?
COc1ccc(S(=O)(=O)N2N=C(c3cccc(NS(C)(=O)=O)c3)CC2c2ccco2)cc1 (stereo not given)	.	9%	0%	?	.
COc1cc(=O)n2c(c1C(=O)NCc1nonc1C)CCN(C(=O)c1cccc(C)c1C)CC2	.	-2%	.	.	.
C#Cc1ccc(CN2CCC(C(=O)Nc3ccc(Oc4ccccc4)nc3)CC2)cc1	.	?	4.5µM*	+	.
Cc1c(C(=O)C(=O)N2c3ccccc3CC2C)c2ccccc2n1C (stereo not given)	?	3%	-29%	-64*	?
CC(C)(CNC(=O)c1sc2cc(F)ccc2c1Cl)N1CCOCC1	5%	-5%	11µM*	?	13%
Cc1ccc2nsnc2c1S(=O)(=O)N1CCN(Cc2ccc3c(c2)OCO3)CC1	-2%	.	22µM*!	-29	-2%
CCOc1ccccc1NC(=O)CSc1nccn1-c1ccc(Cl)cc1	.	-8%	.	-72*	1%[46.1 µM]
CCOC(=O)c1cccc(NC(=O)c2ccc(NC(=O)c3ccco3)cc2)c1	.	?	?	-64*	.
O=C(CCc1ccccc1)NCc1ccc2c(c1)CCN2C(=O)c1ccc(Cl)cc1	.	-3%	.	26	15%[46.1 µM]
NC[C@@H]1O[C@H](C23CC4CC(CC(C4)C2)C3)Cc2c1ccc(O)c2O	13µM*	40µM*!	6%	?	18µM*
COc1ccc(-n2cc(CNCCN3CCOC3=O)c(-c3ccccc3Cl)n2)cc1	.	-3%	5%	-7	.
SMILES	Marburg entry inh	FMDV antiviral	HCV inh	HCMV inh	Lassa entry inh
Cc1ccc(Cn2ccsc2=NC(=O)CCl)cc1	.	?	0.56µM*	-99*	.
CC1(C(=O)NC2CCN(Cc3ccccc3)CC2)CCN1Cc1ccc2ccccc2c1 (stereo not given)	.	?	.	-67*	.
COc1ccc(S(=O)(=O)N(C)c2ccc(C(=O)NCc3ccco3)cc2)cc1	-13%	-1%	2%	-26	-21%
Cc1ccc(C)c(CN2C(=O)c3ccccc3S(=O)(=O)c3ccc(C(=O)N(C)C4CCCCC4)cc32)c1	?	20%	.	-76*	-22%[46.1 µM]
COc1ccc(C)cc1NC(=O)CNc1ccccc1CN(C)C1CCCCC1	4.5µM*	?	-3%	-18	-21%[46.1 µM]
CNC(=S)Nc1cccc([N+](=O)[O-])c1	-2%[46.1 µM]	-8%	6%	-3	6%
COC(=O)c1c(C)n(-c2ccc(OC)cc2)c2ccc(O)cc12	?	-10%	11µM*	-38	?
COc1ccc(C)cc1NC(=O)c1c(C(=O)Nc2cccc(C)c2C)sc2nc(C)cc(=O)n12	?	2%	.	12	5%[46.1 µM]
COC(=O)[C@]1(C#N)[C@H](Cc2ccccc2)C(=O)N(Cc2ccc(Cl)cc2)[C@@H]1c1ccc(OC)cc1	.	.	.	-10	.
Cc1nc2c(c(C)c1CCC(=O)NCc1ccccc1)c(=O)n(C)c(=O)n2C	3%[46.1 µM]	1%	.	2	?
CCc1cccc(CC)c1NC(=O)/C(C#N)=C/c1ccccc1C(F)(F)F	?	25µM*	11µM*	-103*	?
CCc1ccc(CN2CCC(n3nccc3NC(=O)c3ccccc3C)CC2)cc1	?	-11%	14µM*	-35	?
C[C@@H]1[C@@H](c2ccccc2)Nc2ccc(Br)cc2[C@H]1NC(=O)OCc1ccccc1	.	.	.	-34	.
O=S(=O)(N1CCCCC1)N1CCN(CC(O)COc2ccc3cc(Br)ccc3c2)CC1 (stereo not given)	-21%	?	?	?	-28%
CCOC(=O)C1(CCOc2ccccc2)CCN(Cc2ccc(-n3cccn3)cc2)CC1	.	?	2.5µM*	-61*	.
CCOc1ccc(NC(=O)Cn2c(=O)n(-c3ccc(C)cc3)c(=O)c3cc(OC)c(OC)cc32)cc1	-2%[46.1 µM]	-19%	.	4	14%[46.1 µM]
CCOc1ccc(-c2nc(CSCC(=O)NC3CC3)c(C)o2)cc1	.	19%	-26%	?	.
CCN1CCC(CNCc2cn(-c3ccc(OC)cc3)nc2-c2ccccc2Cl)C1 (stereo not given)	4µM*	35%	11µM*	-71*	?
COc1cccc([C@H]2/C(=C(\O)c3cnn(-c4ccccc4)c3C)C(=O)C(=O)N2CCN(C)C)c1	0%	.	.	.	.
c1ccc(-c2csc(Nc3ccccn3)n2)cc1	?	-21%	-18%	13	?
Cc1c(C(=O)NCCc2ccccc2)oc2ccccc12	6.3µM*	17%	6%	121	?
CCN(Cc1ccccc1OC)CC1CCCN(CCc2cccc(OC)c2)C1 (stereo not given)	?	-16%	?	42	?
Cc1ccc(NC(=O)C(=O)NCC(c2cccnc2)N2CCc3ccccc3C2)cc1 (stereo not given)	.	?	.	-5	9%[46.1 µM]
CN(Cc1cccc2ncccc12)C(=O)c1cnn(-c2ncc3c(n2)-c2ccccc2CC3)c1C1CC1	.	28µM*	.	.	.
Cc1ccccc1C(=O)Nc1ccc2c(c1)CCCN2C(=O)c1cccs1	.	-30%	?	+	0.89µM*
CCOC(=O)C1(Cc2cccc(OC)c2)CCN(Cc2cnc(N)nc2)CC1	?	-18%	-6%	-27	6%
N#Cc1ccc(OCc2nnc(SCC(=O)N3CCCc4ccccc43)n2-c2ccccc2)cc1	18µM*	-29%	-8%	-3	26µM*
O=c1c2ccccc2nc(/C=C/c2ccc(Br)cc2)n1CCO	?	-22%	-10%	-37	?
COc1ccc(S(=O)(=O)N2N=C(c3ccc(NS(C)(=O)=O)cc3)CC2c2ccco2)cc1 (stereo not given)	10%	-7%	4%	-25	0.65µM*
